Common to all, as to experiment: NCI-60 one-dose screen, 48 h (100 = growth as untreated, 0 = no growth, -100 = all killed)
Holding throughout (settings): 10 µM unless noted

The subject of experiment [1] is SR leukemia.
For experiment [2], the system named is OVCAR-8 ovarian.
In experiment [3] the test system is OVCAR-5 ovarian.
The test system of experiment [4] is OVCAR-4 ovarian.
Experiment [5] has as its system SK-OV-3 ovarian.
Experiment [6] deals with IGROV1 ovarian.
Experiment [7] concerns OVCAR-3 ovarian.
Experiment [8] has as its system HS 578T breast.
Experiment [9] has as its system NCI/ADR-RES ovarian.
The subject of experiment [10] is T-47D breast.
The subject of experiment [11] is BT-549 breast.
Experiment [12] concerns MDA-MB-435 melanoma.
For experiment [13], the system named is SW-620 colon.
The test system of experiment [14] is MCF7 breast.
For experiment [15], the system named is HCT-116 colon.
The subject of experiment [16] is HCC-2998 colon.
The subject of experiment [17] is KM12 colon.
Experiment [18] relates to MDA-MB-468 breast.
Experiment [19] concerns RPMI-8226 leukemia.

About 83,000 compounds went through this panel and 20% of them were active in at least one assay; those are over-represented in the sample as a whole.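 Plates (96-well) were seeded with cells, treated with compound at one concentration, and incubated for 48 hours before percent growth was determined.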 Values without a mark were called inactive. The source made the active and inactive calls. The calls were made as follows: active = growth percent below 10; inactive = the rest.

In the case of `Cc1cc2nc3c([nH]c2cc1C)c1ccc(=O)cc1n3CCN(C)C`, the growth is 3.01% (active) in experiment [1]; 34% in experiment [2]; 39.8% in experiment [3]; 46.9% in experiment [4]; 63.7% in experiment [5]; 28.2% in experiment [6]. In addition, the growth in experiment [7] was 67.3%; in experiment [8], 81.3%; in experiment [9] it was 33.6%; in experiment [10], 60%; in experiment [11], 65.5%; in [12] it was 45%. Further, the growth in experiment [13] was 22.6%; in experiment [14], 12%; in [15], 14.4%; in experiment [16], 26.8%; in experiment [17] it was 43.4%; in experiment [18] it was 43%.
As to `COc1ccc(C(=O)Nc2n[nH]c(Nc3ccccc3)c2C#N)cc1`, the growth in [19] was 133%; in experiment [2], 111%; in [3], 97.6%; in [4], 118%; in experiment [5] it was 119%; in [6] it was 105%. Further, the growth in [7] is 111%; in experiment [8], 114%; in experiment [9] it was 109%; in experiment [10], 113%; in [12], 118%; in experiment [13] it was 102%. In addition, the growth is 94.8% in [14]; 105% in experiment [15]; 120% in [16]; 112% in [17]; 112% in experiment [18].
In the case of `Clc1cccc(Cl)c1/C=C/c1cc(/C=C/c2ccc(Br)cc2)c2ccccc2n1`, the growth was 92.4% in experiment [1]; 86.6% in [19]; 97.4% in experiment [3]; 93.8% in experiment [4]; 98.2% in experiment [5]; 96.6% in [6]. The growth in [7] is 111%; in [9] it was 95.5%; in [10], 81.2%; in experiment [11], 91.2%; in experiment [12], 99.9%; in [14] it was 83.3%. Also, the growth was 95.8% in experiment [15], 118% in experiment [16], 102% in experiment [17] and 111% in [18].
Turning to `N#Cc1c(-c2ccc(Cl)cc2)nc2n[nH]c(-c3ccc(Cl)cc3)c2c1-c1ccc(C(F)(F)F)cc1`, the growth in experiment [1] was -21.8% (active); in [19], -2.57% (active); in [3], -41.8% (active); in [4], 2.98% (active); in experiment [5], 3.06% (active); in experiment [6], -15% (active). Moreover, the growth in experiment [7] is -13.9% (active); in [10], -2.6% (active); in experiment [11], -40% (active); in [12], -29.7% (active); in experiment [14], -4.6% (active); in [15] it was -63.3% (active). Also, the growth in experiment [16] was -38.9% (active); in experiment [17], -11% (active); in experiment [18] it was -45% (active).
Regarding `COc1ccc(-c2nnc3ccc(N/N=C/c4ccc(O)cc4)nn23)cc1`, the growth in experiment [19] is 13.1%; in [2], 45.4%; in [3] it was 88.9%; in experiment [4], 47.9%; in experiment [5] it was 104%; in [6] it was 39.3%. Besides, the growth in [7] was 37.6%; in [8], 46.8%; in [9] it was 26%; in experiment [10], 45.4%; in experiment [12], 45.8%; in experiment [13], 67.1%. The growth in experiment [14] was 13.2%; in [15], 27.3%; in experiment [16] it was 14.9%; in experiment [17] it was 28.5%.
`COc1cc2c(c(OC)c1OC)C(=O)CC(c1cccc(NC(=O)c3cccc(NC(=O)[C@H](C)NC(=O)OC(C)(C)C)c3)c1)O2` (stereo partly specified): the growth in experiment [19] was 36.5%; in experiment [2], 28.2%; in experiment [3], 123%; in experiment [4] it was 51.8%; in [5], 91.9%; in experiment [6] it was 65.3%. Moreover, the growth was 52.9% in experiment [7]; 73.6% in [8]; 80% in experiment [9]; 19.8% in experiment [10]; 36.9% in experiment [11]; 65.6% in [12]. Also, the growth in experiment [13] is 86.9%; in [14] it was 39.3%; in experiment [15], 41.2%; in experiment [16], 105%; in experiment [17], 41.2%.
As to `O=C(NNc1nc2cc(F)ccc2n2c(CN3CCCCC3)ccc12)c1cnccn1`, the growth was -2.84% (active) in experiment [19]; -84% (active) in [2]; -69.5% (active) in experiment [3]; -45.5% (active) in experiment [4]; -63.7% (active) in experiment [5]; -3.63% (active) in [6]. Also, the growth in experiment [7] was -45.9% (active); in experiment [8], 23.7%; in [9], -31.5% (active); in [10] it was -61.5% (active); in experiment [12], -46.3% (active); in experiment [13] it was 2.86% (active). Moreover, the growth in experiment [14] was -55.9% (active); in experiment [15], -86.9% (active); in experiment [16], -65.2% (active); in experiment [17], -29.8% (active); in experiment [18], -62.8% (active).
For the compound `COc1ccc(C(=O)/C=C/c2cccc(Br)c2)cc1S(N)(=O)=O`, the growth is -15.9% (active) in experiment [19]; -95.1% (active) in experiment [2]; -92% (active) in experiment [3]; 7.28% (active) in experiment [4]; 8.53% (active) in experiment [5]; -33.7% (active) in [6]. In addition, the growth in experiment [7] was -47.7% (active); in [8] it was 30.8%; in experiment [9], -21.5% (active); in experiment [10], -71.4% (active); in experiment [12] it was -5.65% (active); in [13] it was -19.8% (active). In addition, the growth was -77.2% (active) in experiment [14]; -99.2% (active) in experiment [15]; -92.8% (active) in experiment [16]; -62.8% (active) in experiment [17]; -53.9% (active) in experiment [18].
Take `COCOc1ccc2c(=O)c(C)c(C(=O)N[C@@H](Cc3ccccc3)C(O)C(=O)NCCc3ccc(OC)cc3)oc2c1` (stereo partly specified): the growth in experiment [19] was 100%; in [2], 107%; in experiment [3], 116%; in experiment [4] it was 122%; in experiment [5], 113%; in [6] it was 122%. In addition, the growth is 120% in experiment [7]; 104% in experiment [8]; 107% in [9]; 97.1% in experiment [10]; 122% in experiment [11]; 115% in experiment [12]. In addition, the growth in experiment [13] is 114%; in experiment [14], 103%; in experiment [15], 104%; in experiment [16] it was 125%; in experiment [17] it was 108%; in experiment [18], 95.2%.

The values are drawn from PubChem BioAssay (NCI).
